From PubChem BioAssay AID1159580 (chemical genetic matrix, 2015)
Screen size: about 5,500 compounds; about 2,000 (36%) were called active. Roughly 18% stayed inconclusive and do not appear here. Rule as the data show it: active = normalized growth mostly below about 0.91 (no sharp cut-off); inconclusive = no clear call, values can overlap the other calls; inactive = mostly above about 0.92. Some of the results follow.

Experiment: chemical genetic growth profiling, strain panel (AID 1159580);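 also: tested at 20 µM; growth read once vehicle control cultures reached saturation at 30 °C; 1 = growth at the plate median or of vehicle wells; lower values mean less growth of the strain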
Settings: S. cerevisiae deletion strains, growth OD

Measured: normalized growth

COc1ccc(-c2coc3c(OC)c(OC)ccc3c2=O)cc1
inactive: locus YBR229C, strain ROT2, active compounds read low 0.996 | locus YCL029C, strain bik1, active compounds read low 0.998 | locus YDL035C, strain GPR1, active compounds read low 0.963 | locus YDL074C, strain BRE1, active compounds read low 0.917 | locus YDL101C, strain DUN1, active compounds read low 0.969 | locus YDL134C, strain PPH21, active compounds read low 0.924 | locus YDL185W, strain tfp1, active compounds read low 1.01 | locus YDL192W, strain arf1, active compounds read low 0.997 | locus YDR101C, strain arx1, active compounds read low 0.985 | locus YDR162C, strain NBP2, active compounds read low 0.875 | locus YDR318W, strain mcm21, active compounds read low 0.988 | locus YDR388W, active compounds read low 1 | locus YDR502C, strain sam2, active compounds read low 0.986 | locus YEL061C, strain CIN8, active compounds read low 0.986 | locus YER110C, active compounds read low 1.01 | locus YER155C, strain BEM2, active compounds read low 0.988 | locus YER167W, strain BCK2, active compounds read low 0.974 | locus YGL078C, strain dbp3, active compounds read low 1 | locus YGL086W, strain mad1, active compounds read low 0.958 | locus YGL248W, strain PDE1, active compounds read low 0.957 | locus YGR135W, strain pre9, active compounds read low 0.968 | locus YGR252W, strain gcn5, active compounds read low 0.82 | locus YHR030C, strain SLT2, active compounds read low 0.984 | locus YHR079C, strain IRE1 (second series), active compounds read low 1.01 | locus YHR094C, strain hxt1, active compounds read low 1.01 | locus YHR129C, strain ARP1, active compounds read low 0.983 | locus YHR200W, strain rpn10, active compounds read low 1.01 | locus YIL066C, strain RNR3, active compounds read low 0.925 | locus YIL073C, strain SPO22, active compounds read low 0.99 | locus YIL125W, strain kgd1, active compounds read low 1 | locus YIR030C, strain dcg1, active compounds read low 0.998 | locus YJL095W, strain BCK1, active compounds read low 0.838 | locus YJL134W, strain LCB3, active compounds read low 0.995 | locus YJL168C, strain set2, active compounds read low 1.01 | locus YJL187C, strain SWE1 (second series), active compounds read low 0.957 | locus YJR043C, strain POL32, active compounds read low 0.899 | locus YJR075W, strain HOC1, active compounds read low 0.95 | locus YKL009W, strain mrt4, active compounds read low 0.988 | locus YKL068W, active compounds read low 1 | locus YKL085W, strain MDH1 (second series), active compounds read low 0.994 | locus YKL085W, strain MDH1, active compounds read low 0.994 | locus YKR001C, strain vps1, active compounds read low 0.948 | locus YLR039C, strain RIC1, active compounds read low 0.907 | locus YLR058C, strain SHM2, active compounds read low 0.974 | locus YLR102C, strain apc9, active compounds read low 1.01 | locus YLR262C, strain YPT6, active compounds read low 0.906 | locus YLR268W, strain sec22, active compounds read low 0.953 | locus YLR330W, strain CHS5, active compounds read low 0.972 | locus YLR342W, strain FKS1 (second series), active compounds read low 0.912 | locus YLR371W, strain rom2, active compounds read low 1.01 | locus YLR418C, strain cdc73, active compounds read low 0.879 | locus YML016C, strain PPZ1, active compounds read low 0.993 | locus YML032C, strain rad52, active compounds read low 0.995 | locus YML124C, strain tub3, active compounds read low 0.997 | locus YMR078C, strain ctf18, active compounds read low 1.02 | locus YMR223W, strain ubp8, active compounds read low 1.01 | locus YMR263W, strain SAP30, active compounds read low 0.931 | locus YMR307W, strain GAS1, active compounds read low 0.834 | locus YNL067W, strain RPL9B, active compounds read low 0.941 | locus YNL128W, strain TEP1, active compounds read low 0.973 | locus YNL153C, strain GIM3, active compounds read low 0.955 | locus YNL233W, strain BNI4, active compounds read low 0.884 | locus YNL250W, strain rad50, active compounds read low 1.03 | locus YNL271C, strain bni1, active compounds read low 0.997 | locus YNL298W, strain CLA4, active compounds read low 0.997 | locus YNL307C, strain MCK1, active compounds read low 0.96 | locus YNL322C, strain KRE1, active compounds read low 0.98 | locus YNR052C, strain pop2, active compounds read low 1.01 | locus YOL012C, strain htz1 1.11 | locus YOL147C, strain pex11, active compounds read low 0.989 | locus YOR061W, strain CKA2, active compounds read low 0.995 | locus YOR069W, strain VPS5, active compounds read low 0.998 | locus YOR136W, strain idh2, active compounds read low 1 | locus YOR144C, strain elg1, active compounds read low 0.994 | locus YOR184W, strain ser1, active compounds read low 0.917 | locus YOR316C, strain cot1, active compounds read low 1 | locus YPL055C, strain LGE1, active compounds read low 0.888 | locus YPR119W, strain clb2, active compounds read low 1.02 | locus YPR141C, strain kar3, active compounds read low 1 | locus YPR163C, strain tif3, active compounds read low 0.999 | locus YPR167C, strain met16, active compounds read low 1 | strain wtn01, active compounds read low 0.988
active: locus YBR021W, strain FUR4, active compounds read low 0.728 | locus YGR229C, strain SMI1, active compounds read low 0.787
